The subject of the assay is Plasmodium falciparum. Kind of assay: GSK_TCMDC: Inhibition of Plasmodium falciparum 3D7 in whole red blood cells, using parasite LDH activity as an index of growth. Test compounds present at 2uM. It is filed as functional.
Regarding `COc1ccc(C=NN=c2cc(C)[nH]c3ccccc23)c2ccccc12`, the Inhibition (commonly how much of the control response was suppressed) was 99%.

For `Fc1ccc(COc2ccc(Nc3ncnc4ccc(I)cc34)cc2Cl)cc1`, the Inhibition came to 86%.

`Cc1cc2nc(-c3ccc(/C=C/C(=O)NCc4ccc(Cl)c(Cl)c4)cc3)[nH]c2cc1C` had an Inhibition of 98%.

The compound `Cl.N#Cc1ccc2c(c1)CCN(CCC1CCC(NC(=O)/C=C/c3nc4ccccc4s3)CC1)CC2` (stereo not given) came in with an Inhibition of 90%.

`O=[N+]([O-])c1ccccc1C=NN=c1c2c([nH]c3ccccc13)CCCC2` yielded an Inhibition of 97%.

For the compound `COc1cc2nc(N3CCC(CNC(=O)c4ccc(-c5ccc(C(=O)N(C)C)cc5O)cc4)CC3)nc(N)c2cc1OC`, the Inhibition stood at 100%.

The compound `CCCCCN(C(=O)Nc1cc(C(F)(F)F)cc(C(F)(F)F)c1)C(C)c1nc2ccccc2c(=O)n1CC` (stereo not given) registered an Inhibition of 100%.

`COc1ccc(NC2=C(c3ccccc3)C(=O)c3ccccc32)cn1` registered an Inhibition of 96%.

For `CC(=O)c1cccc(NC(=O)NC2CCN(c3ccnc(Nc4ccc(F)cc4)n3)C2)c1` (stereo not given), the Inhibition is given as 99%.

In the case of `c1ccc(-c2cc3cccc(-c4nc5cnccc5[nH]4)c3o2)cc1`, the Inhibition stood at 100%.

For `CNC(=O)c1cc(Nc2nnc(-c3ccc(C)c(S(=O)(=O)NC4CCCCC4)c3)c3ccccc23)ccc1OC`, the Inhibition was determined as 87%.

Compound `Cc1cc(NC(=O)NCCN2CCC(NC(=O)c3ccc(Cl)cc3)CC2)c2ccccc2n1` had an Inhibition of 90%.

Compound `CC(C)CN(Cc1c(O)ccc2[nH]c(-c3ccc(F)cc3F)nc12)CC(C)C` displayed an Inhibition of 98%.

`CC(C)(C)c1ccc(C(=O)N2CCC3(CC2)C(=O)N(CC(=O)NCC2CCCO2)CN3c2ccccc2)cc1` (stereo not given): the Inhibition turned out to be 100%.

In turn, `Cc1cc(NC(=O)Nc2ccc(C#N)cc2)c2ccccc2n1` showed an Inhibition of 100%.

In the case of `COc1ccc(C(=O)CCC(=O)N(Cc2ccc(-c3ccc(CNCCc4ccc(S(C)(=O)=O)cc4)cn3)cc2)C(C)CN(C)C)cc1F.O=C(O)C(F)(F)F` (stereo not given), the Inhibition was determined as 98%.

Compound `Cc1ccc(Cn2ncc(N3CCC(N)CC3)c(Cl)c2=O)cc1NC(=O)Nc1ccc(-c2ccccc2)cc1.O=C(O)C(F)(F)F` yielded an Inhibition of 90%.

Take `CCc1cc(C(=O)c2cccc(C)c2)c(NC(=O)CN2CCN(C(=O)c3ccco3)CC2)s1`: the Inhibition is reported as 91%.

`CC1(C)N=C(N)N=C(N)N1OCc1cc2ccccc2cc1CON1C(N)=NC(N)=NC1(C)C` came in with an Inhibition of 92%.

For the compound `Oc1cc2c(cc1CN1CCN(Cc3ccccc3F)CC1)CCC2`, the Inhibition is recorded as 98%.

Compound `O=C(Nc1cc(Cl)cc(Cl)c1)Nc1ccccc1C(=O)NC1CCCCC1` showed an Inhibition of 100%.

Take `CN1CCN(CCCN(Cc2cccc(-c3ccc(CNC4CCCC4)cc3)c2)C(=O)CCC2CCCC2)CC1.O=C(O)C(F)(F)F`: the Inhibition was determined as 97%.

Regarding `Cc1cc(CNCCCCCCNCc2ccc(-c3ccccc3)cc2)ccc1O`, the Inhibition turned out to be 98%.

As to `Cc1cccc(OC(C)C(=O)Nc2cc(C(F)(F)F)ccc2N2CCOCC2)c1` (stereo not given), the Inhibition was 100%.

In the case of `Cc1cc(-c2nc3ccc(N4CCN(C)CC4)cc3[nH]2)nn1Cc1cc(Cl)ccc1OCC(C)C.Cl`, the Inhibition came to 99%.

Turning to `COc1ccc2nccc([C@@H](O)CN3CCC(NCc4cc5ccccc5[nH]4)CC3)c2c1.CS(=O)(=O)O`, the Inhibition is given as 92%.

Take `Fc1ccc2[nH]c(-c3ccc(-c4ccc(CNCCN5CCNCC5)cc4)s3)nc2c1.O=C(O)C(F)(F)F`: the Inhibition came out at 96%.

Consider `Cl.N=c1n(CCN2CCCCC2)c2ccccc2n1CC(O)c1cccc(Br)c1` (stereo not given), for which the Inhibition came to 86%.

Turning to `Clc1ccc(-c2[nH]c3ccccc3c2CN2CCC(N3CCCCC3)CC2)cc1`, the Inhibition is recorded as 93%.

`CNCc1cccc2nc(-c3csc(Cc4cc(Cl)ccc4OCC(C)C)n3)[nH]c12`: the Inhibition is reported as 100%.

Compound `Cc1noc(C)c1-c1cccc(CNCc2ccc(-c3cccc(-c4nc5cc(F)ccc5[nH]4)c3)cc2)c1.O=C(O)C(F)(F)F` gave an Inhibition of 100%.

In turn, `O=C(NC1CCN(CC2(c3ccccc3)CCCC2)CC1)c1n[nH]cc1Cl` registered an Inhibition of 83%.

With `CCOC(=O)NC1=NC(=N)N(OCc2ccc(Cl)c(Cl)c2)C(C)(C)N1`, the Inhibition worked out at 96%.

`Cc1cccc2nc(-c3ccc(-c4ccc(NC(=O)C(=O)c5cccn5C)cc4)cc3)[nH]c12` returned an Inhibition of 95%.

`Cc1ccc([S+]([O-])Cc2ccc(Cl)cc2)cc1` (stereo not given) had an Inhibition of 98%.

Take `COc1ccc(NC(=O)c2ccc(C=Cc3ccc(C(F)(F)F)cc3)cc2)cc1N1CCN(C)CC1`: the Inhibition worked out at 99%.

For the compound `Cl.Oc1ccc(-c2ccccc2)cc1CNC1CCCCC1`, the Inhibition is recorded as 95%.

Regarding `O=S(=O)(c1cccc(C(F)(F)F)c1)N1CCC(CO)(Cc2cccc(C(F)(F)F)c2)CC1`, the Inhibition stood at 100%.

Consider `CN(CCCCCNC(=O)/C=C/c1ccc(Cl)c(Cl)c1)CCc1c[nH]c2ccccc12`, for which the Inhibition is given as 91%.

`CC1(C)NC(N)=NC(=N)N1OCc1ccc(-c2ccccc2)cc1` returned an Inhibition of 95%.

These data come from ChEMBL document CHEMBL1157539, “Thousands of chemical starting points for antimalarial lead identification” (Nature, 2010).
